PubChem BioAssay AID504444 (National Center for Advancing Translational Sciences (NCATS), 2011)
In all, about 360,000 compounds went through this assay and about 7,500 (2.1%) were called active. A call without a number means that no potency is given here. Inconclusive results (about 20%) are left out. The full list was thinned out, with actives kept by preference. Unmarked numbers belong to inactive results. Calls come from the whole dose curve; as a rule, active = well fitted inhibition curve with a large enough effect; inconclusive = small, poorly fitted or top-dose-only effect, or effect the other way; inactive = flat fitted curve, though single readings scatter.

Assay: Nrf2 qHTS screen for inhibitors; note: nearly all actives have a fitted effect of over 60% in size
Conditions: A549 ARE-Fluc reporter, luciferase luminescence, 18-24 h; series mostly up to 46 µM
Method in brief: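 Quantitative HTS in A549 cells stably bearing an antioxidant response element-firefly luciferase construct. Inhibition of Nrf2-driven transcription was scored by luminescence after 18-24 h of compound exposure at 37 °C.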
Potency is the fitted concentration of half-maximal effect.

Structure (SMILES) | Potency | activity change, negative = inhibition
COc1ccc(S(=O)(=O)N2CCCCCC2)cc1NC(=O)Cc1ccc(OC)c(OC)c1 | inactive | –
COc1ccc(S(=O)(=O)NCc2cccnc2)cc1NC(=O)c1ccc(C)cc1 | inactive | –
COc1ccccc1N1CCN(S(=O)(=O)c2ccc(Cl)cc2)CC1 | inactive | –
CN(C)C(=S)N=c1ssc(=S)n1Cc1ccco1 | inactive | –
CC[C@]12c3[nH]c4ccc(Cl)cc4c3CCN1C(=O)[C@@H](CC(=O)NCCCOC)C[C@@H]2C(=O)N1CCN(C(=O)c2ccco2)CC1 | inactive | –
COc1ccc(N(C)C(=O)CCS(=O)(=O)c2cccc3nsnc23)cc1 | inactive | –
CCOc1ccccc1NC(=O)c1ccc2c(c1)CCN2S(=O)(=O)c1ccc(C)cc1 | inactive | –
O=C1OC(OC(=O)c2ccccc2Br)C(N2CCOCC2)=C1Cl (stereo not drawn) | inactive | –
Cc1ccc(NC(=O)c2ccc(Cl)nc2)cc1S(=O)(=O)N1CCOCC1 | inactive | –
CCOc1ccc(C(=O)/C=C/c2cn(CC(O)CN3CCCCCC3)c3ccccc23)cc1 (stereo not drawn) | inactive | –
Cc1ccc(Nc2c(-c3ccc(C)cc3)nc3cnccn23)cc1 | – | -2.28% [at 9.27 µM]
O=C(CCN1c2ccccc2Sc2ccccc21)Nc1ccccc1 | inactive | –
N#Cc1ccc(C(=O)Nc2nc(-c3cccs3)c(C(=O)C(F)(F)F)s2)cc1 | 5.17 µM (active) | –
CC(C)Cn1c(N)c(C(=O)COC(=O)CN2C(=O)C3CC=CCC3C2=O)c(=O)n(C)c1=O (stereo not drawn) | 4.61 µM (active) | –
O=C(O)c1ccccc1/C=N/Nc1ccc(S(=O)(=O)Nc2ccc(Cl)cc2)cc1[N+](=O)[O-] | inactive | –
N#CN1CCC(NS(=O)(=O)c2cccc(F)c2)C1 (stereo not drawn) | inactive | –
COc1cccc(NC(=O)CSc2cc(=O)n(C)c3ccc(Cl)cc23)c1 | inactive | –
CCc1cc2c(N3CCN(c4nnc(CC)s4)CC3)ncnc2s1 | 23.1 µM (active) | –
O=C(Nc1ccc(S(=O)(=O)N2CCCCCC2)cc1)c1c(F)cccc1F | inactive | –
CCCOC(=O)c1[nH]c2c(c1C)C(=O)CC(c1cccs1)C2 (stereo not drawn) | inactive | –
CC1Sc2ccc(C(=O)NCc3ccccc3Cl)cc2NC1=O (stereo not drawn) | inactive | –
CCCCNC(=O)C(C)N(CCN(C)C)C(=O)CCCN1C(=O)NC(c2ccc(Cl)cc2)C(C(=O)OCc2ccccc2)=C1C (stereo not drawn) | inactive | –

Structure (SMILES) | Potency | activity change, negative = inhibition
COc1ccc(C(=O)NC2CC(C)(C)Cc3c2cnn3-c2ccccc2)c(OC)c1 (stereo not drawn) | 18.4 µM (active) | –
CS(=O)(=O)N(CC(=O)N1CCCC1)Cc1ccccc1 | inactive | –
Cc1cccc(CSc2nnc(Cn3c(=O)sc4ccccc43)n2C)c1 | inactive | –
COc1ccc2cc(CNc3ccc(OC)c(OC)c3)c(=O)n(CC(=O)Nc3ccccc3F)c2c1 | inactive | –
CCOC(=O)C1CCN(C(=O)CSc2c3c(nc4ccc(Cl)cc24)CCCC3)CC1 | inactive | –
Cn1ccc(NC(=O)Nc2ccc(Cl)cc2)n1 | inactive | –
O=C(NCC1CCCCC1)c1cc(S(=O)(=O)N2CCCCC2)ccc1N1CCOCC1 | inactive | –
O=C1C=C(c2ccnc3cc(Cl)ccc23)C[C@@H](c2ccc3c(c2)OCO3)C1 | 9.2 µM (active) | –
CCCCCn1c(=O)[nH]c2cc(C(=O)NCCN(C)CCCC)ccc2c1=O | – | 7.46% [at 9.27 µM]
CN(C)C(=O)c1coc2nc3ccccc3nc12 | inactive | –
CCOC(=O)c1ccc(NC(=O)C2CC(=O)N(c3ccc(C(C)C)cc3)C2)cc1 (stereo not drawn) | inactive | –
Cc1cccc(-c2nc(SCc3ccc(Br)cc3)n3[nH]c(=O)cc3n2)c1 | inactive | –
COc1ccc(Br)cc1/C=N/Nc1ccc(S(=O)(=O)Nc2ccccc2C(=O)O)cc1[N+](=O)[O-] | inactive | –
O=C(O)c1ccccc1C(=O)Nc1nc(-c2ccccc2)cs1 | inactive | –
CCn1c2ccccc2c2nnc(N3CCN(c4cc(C)ccc4C)CC3)nc21 | 20.6 µM (active) | –
CSCCC(NS(=O)(=O)c1ccc(C)cc1)C(=O)N(C)CC(=O)Nc1ccccc1Br (stereo not drawn) | inactive | –
CCCCn1c(SCc2ncc(-c3ccccc3)o2)nc2cc(S(N)(=O)=O)ccc21 | 14.6 µM (active) | –
COc1cc(Cl)ccc1Nc1ncc(C(=O)N2CCN(c3ccccc3OC)CC2)c2ccccc12 | – | 1.91% [at 9.27 µM]
CC(=O)Nc1cccc(/C(C)=N/NC(=O)c2c(-c3ccccc3Cl)noc2C)c1 | 9.2 µM (active) | –
CCc1ccccc1NC(=O)Cn1c(=O)n(CC2CCC(C(=O)NCCc3ccccc3)CC2)c(=O)c2ccccc21 (stereo not drawn) | inactive | –
COc1ccc2cc(C3=CC(=O)C[C@H](c4ccc5c(c4)OCO5)C3)ccc2c1 | inactive | –
